# Results reported in publication PMC7862700, “An all-to-all approach to the identification of sequence-specific readers for epigenetic DNA modifications on cytosine”.
# Experiments:
# Experiment in all cases: DAPPL (digital affinity profiling via proximity ligation, sequencing); 10 mM Tris-HCl pH 7.5, 50 mM NaCl, 1 mM DTT, 4% glycerol, room temperature, 30 min; GST-TFs on glutathione beads, 16-mer random dsDNA library, 0.1% formaldehyde crosslink after washing; high values mean tight binding
# FLI1 = target: T1, FLI1 (Homo sapiens, UniProt Q01543 1-452); settings: protein: recombinant; tags: N-terminal GST; dsDNA, one strand shown
# T1 sequence: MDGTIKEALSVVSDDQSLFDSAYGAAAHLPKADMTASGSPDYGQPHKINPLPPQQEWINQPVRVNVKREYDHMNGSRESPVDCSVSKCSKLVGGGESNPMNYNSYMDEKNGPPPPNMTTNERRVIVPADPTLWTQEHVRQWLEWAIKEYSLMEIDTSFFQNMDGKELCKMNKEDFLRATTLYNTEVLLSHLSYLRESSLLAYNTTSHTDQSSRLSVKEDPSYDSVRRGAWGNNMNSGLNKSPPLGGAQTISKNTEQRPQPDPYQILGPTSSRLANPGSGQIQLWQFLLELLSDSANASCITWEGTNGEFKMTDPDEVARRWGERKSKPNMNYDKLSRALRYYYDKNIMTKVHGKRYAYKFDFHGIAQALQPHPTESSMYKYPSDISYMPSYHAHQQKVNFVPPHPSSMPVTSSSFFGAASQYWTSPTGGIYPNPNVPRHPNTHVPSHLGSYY
# In short: (§1)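 In yeast, human transcription factors were expressed with a GST fusion, then pulled down on glutathione beads and given DNA barcodes. Pooled with a tag-only sample, they were exposed to 200 nmole of a 16-mer random double-stranded DNA library (Tris/NaCl/DTT/glycerol buffer, room temperature, 30 min), washed, crosslinked with 0.1% formaldehyde, proximity-ligated using BsaI/T4 ligase for 1 h at 37 °C, PCR-amplified and read on an Illumina NextSeq500. Each hexamer's frequency of reads for a factor, divided by the matching frequency for the tag-only sample, gives the binding signal.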
# ELK1 = target: T2, ELK1 (Homo sapiens, UniProt P19419 1-428); settings: protein: recombinant; tags: N-terminal GST; dsDNA, one strand shown
# T2 sequence: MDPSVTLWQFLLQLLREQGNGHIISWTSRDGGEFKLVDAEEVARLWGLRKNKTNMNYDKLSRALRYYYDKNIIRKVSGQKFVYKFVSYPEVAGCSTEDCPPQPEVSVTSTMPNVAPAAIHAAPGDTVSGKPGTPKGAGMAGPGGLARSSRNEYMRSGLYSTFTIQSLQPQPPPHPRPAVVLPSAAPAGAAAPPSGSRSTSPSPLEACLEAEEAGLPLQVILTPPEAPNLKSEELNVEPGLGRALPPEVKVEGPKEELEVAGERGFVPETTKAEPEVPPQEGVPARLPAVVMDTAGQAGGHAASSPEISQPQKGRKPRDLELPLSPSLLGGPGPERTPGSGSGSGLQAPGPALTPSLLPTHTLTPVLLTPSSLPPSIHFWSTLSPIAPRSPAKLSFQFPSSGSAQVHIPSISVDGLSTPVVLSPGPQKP
# In short: as §1
# GABPA = target: T3, GABPA (Homo sapiens, UniProt Q06546 1-454); settings: protein: recombinant; tags: N-terminal GST; dsDNA, one strand shown
# T3 sequence: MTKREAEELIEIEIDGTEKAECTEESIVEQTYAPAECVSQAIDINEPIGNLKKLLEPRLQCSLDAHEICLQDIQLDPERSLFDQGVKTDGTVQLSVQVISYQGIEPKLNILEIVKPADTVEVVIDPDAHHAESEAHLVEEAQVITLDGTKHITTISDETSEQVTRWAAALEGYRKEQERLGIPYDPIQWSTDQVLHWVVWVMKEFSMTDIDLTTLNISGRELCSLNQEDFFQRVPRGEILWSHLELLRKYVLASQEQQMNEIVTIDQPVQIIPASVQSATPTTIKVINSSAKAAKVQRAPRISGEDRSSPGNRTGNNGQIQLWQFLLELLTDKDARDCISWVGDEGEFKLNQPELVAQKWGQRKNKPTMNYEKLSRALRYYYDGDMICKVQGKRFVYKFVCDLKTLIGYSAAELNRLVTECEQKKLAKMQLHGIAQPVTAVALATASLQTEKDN
# In short: as §1
# ERG = target: T4, ERG (Homo sapiens, UniProt P11308 1-479); settings: protein: recombinant; tags: N-terminal GST; dsDNA, one strand shown
# T4 sequence: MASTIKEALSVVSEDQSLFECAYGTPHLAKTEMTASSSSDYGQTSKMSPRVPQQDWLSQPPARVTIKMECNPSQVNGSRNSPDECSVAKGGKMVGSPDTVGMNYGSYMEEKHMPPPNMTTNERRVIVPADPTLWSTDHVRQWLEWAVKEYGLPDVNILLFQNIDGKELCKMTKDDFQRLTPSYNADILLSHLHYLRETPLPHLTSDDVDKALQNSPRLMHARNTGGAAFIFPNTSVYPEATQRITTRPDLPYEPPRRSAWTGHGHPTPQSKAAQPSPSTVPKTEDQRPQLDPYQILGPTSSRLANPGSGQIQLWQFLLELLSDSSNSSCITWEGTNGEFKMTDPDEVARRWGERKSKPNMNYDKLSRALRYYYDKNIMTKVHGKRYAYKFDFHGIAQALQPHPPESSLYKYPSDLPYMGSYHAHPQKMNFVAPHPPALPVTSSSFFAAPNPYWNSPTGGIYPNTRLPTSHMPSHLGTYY
# In short: as §1
# ELF1 = ELF1 (Homo sapiens, UniProt P32519 1-619); settings: protein: recombinant; tags: N-terminal GST; dsDNA, one strand shown
# In short: as §1
# EHF = target: T5, EHF (Homo sapiens, UniProt Q9NZC4 1-300); settings: protein: recombinant; tags: N-terminal GST; dsDNA, one strand shown
# T5 sequence: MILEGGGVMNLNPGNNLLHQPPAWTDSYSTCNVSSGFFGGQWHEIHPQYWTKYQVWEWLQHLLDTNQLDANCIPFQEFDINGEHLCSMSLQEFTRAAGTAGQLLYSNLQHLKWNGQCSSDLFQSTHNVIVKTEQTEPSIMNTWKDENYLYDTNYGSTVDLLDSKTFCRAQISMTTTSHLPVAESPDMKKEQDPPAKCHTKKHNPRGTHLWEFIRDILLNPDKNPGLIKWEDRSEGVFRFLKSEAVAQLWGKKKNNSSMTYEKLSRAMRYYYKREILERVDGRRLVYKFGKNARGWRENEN
# In short: as §1
# SPI1 = SPI1 (Homo sapiens, UniProt P17947 1-270); settings: protein: recombinant; tags: N-terminal GST; dsDNA, one strand shown
# In short: as §1
# SPIB = SPIB (Homo sapiens, UniProt Q01892 1-262); settings: protein: recombinant; tags: N-terminal GST; dsDNA, one strand shown
# In short: as §1
# ELK3 = target: T6, ELK3 (Homo sapiens, UniProt P41970 1-407); settings: protein: recombinant; tags: N-terminal GST; dsDNA, one strand shown
# T6 sequence: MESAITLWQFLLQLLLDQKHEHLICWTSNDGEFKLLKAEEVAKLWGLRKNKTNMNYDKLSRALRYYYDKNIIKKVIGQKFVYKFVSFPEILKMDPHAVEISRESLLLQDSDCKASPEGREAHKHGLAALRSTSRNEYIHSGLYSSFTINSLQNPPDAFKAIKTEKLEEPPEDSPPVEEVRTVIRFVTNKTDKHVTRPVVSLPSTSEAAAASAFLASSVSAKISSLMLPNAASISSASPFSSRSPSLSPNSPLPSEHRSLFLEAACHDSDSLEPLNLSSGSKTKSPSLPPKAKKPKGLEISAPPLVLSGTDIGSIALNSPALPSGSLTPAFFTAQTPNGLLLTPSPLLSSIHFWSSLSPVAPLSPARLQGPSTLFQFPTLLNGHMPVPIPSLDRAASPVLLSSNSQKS
# In short: as §1
# FEV = target: T7, FEV (Homo sapiens, UniProt Q99581 1-238); settings: protein: recombinant; tags: N-terminal GST; dsDNA, one strand shown
# T7 sequence: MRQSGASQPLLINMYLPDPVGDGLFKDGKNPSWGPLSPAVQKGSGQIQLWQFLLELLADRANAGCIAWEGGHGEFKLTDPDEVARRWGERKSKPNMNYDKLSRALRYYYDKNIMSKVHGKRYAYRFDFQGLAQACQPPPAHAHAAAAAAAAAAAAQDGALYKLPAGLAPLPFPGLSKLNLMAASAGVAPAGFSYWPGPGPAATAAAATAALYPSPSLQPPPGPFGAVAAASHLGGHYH
# In short: as §1
# ETV5 = ETV5 (Homo sapiens, UniProt P41161 1-510); settings: protein: recombinant; tags: N-terminal GST; dsDNA, one strand shown
# In short: as §1
# HSF1 = HSF1 (Homo sapiens, UniProt Q00613 1-529); settings: protein: recombinant; tags: N-terminal GST; chain copies: 3; dsDNA, one strand shown
# In short: as §1
# SPIC = target: T8, SPIC (Homo sapiens, UniProt Q8N5J4 1-248); settings: protein: recombinant; tags: N-terminal GST; dsDNA, one strand shown
# T8 sequence: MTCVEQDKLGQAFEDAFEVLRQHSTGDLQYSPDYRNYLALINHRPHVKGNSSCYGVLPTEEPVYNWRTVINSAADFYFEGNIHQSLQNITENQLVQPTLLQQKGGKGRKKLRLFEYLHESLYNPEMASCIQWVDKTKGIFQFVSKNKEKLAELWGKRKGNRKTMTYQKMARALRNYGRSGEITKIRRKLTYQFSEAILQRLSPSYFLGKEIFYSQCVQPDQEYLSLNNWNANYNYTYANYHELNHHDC
# In short: as §1
# ELF4 = ELF4 (Homo sapiens, UniProt Q99607 1-663); settings: protein: recombinant; tags: N-terminal GST; dsDNA, one strand shown
# In short: as §1
# ELK4 = target: T9, ELK4 (Homo sapiens, UniProt P28324-2 1-405); settings: protein: recombinant; tags: N-terminal GST; dsDNA, one strand shown
# T9 sequence: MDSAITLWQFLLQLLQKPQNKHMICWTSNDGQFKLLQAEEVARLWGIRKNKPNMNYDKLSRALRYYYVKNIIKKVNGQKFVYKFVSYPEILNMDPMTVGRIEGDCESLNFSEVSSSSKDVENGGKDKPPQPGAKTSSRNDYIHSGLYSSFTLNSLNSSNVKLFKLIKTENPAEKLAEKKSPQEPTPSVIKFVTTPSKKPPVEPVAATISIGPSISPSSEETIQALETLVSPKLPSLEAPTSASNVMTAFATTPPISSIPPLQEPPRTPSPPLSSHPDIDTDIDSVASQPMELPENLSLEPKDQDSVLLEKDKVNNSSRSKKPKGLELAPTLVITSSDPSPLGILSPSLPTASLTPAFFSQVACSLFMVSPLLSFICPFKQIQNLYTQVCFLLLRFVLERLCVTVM
# In short: as §1
# ETV2 = target: T10, ETV2 (Homo sapiens, UniProt O00321 1-342); settings: protein: recombinant; tags: N-terminal GST; dsDNA, one strand shown
# T10 sequence: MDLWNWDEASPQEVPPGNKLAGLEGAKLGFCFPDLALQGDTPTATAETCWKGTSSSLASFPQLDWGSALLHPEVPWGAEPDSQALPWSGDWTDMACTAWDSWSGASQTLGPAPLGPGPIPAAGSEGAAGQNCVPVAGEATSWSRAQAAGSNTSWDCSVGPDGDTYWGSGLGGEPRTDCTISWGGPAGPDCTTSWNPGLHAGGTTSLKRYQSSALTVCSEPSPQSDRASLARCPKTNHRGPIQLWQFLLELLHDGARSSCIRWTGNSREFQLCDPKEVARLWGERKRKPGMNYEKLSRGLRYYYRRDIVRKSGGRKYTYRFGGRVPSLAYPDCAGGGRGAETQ
# In short: as §1
# ELF3 = target: T11, ELF3 (Homo sapiens, UniProt P78545 1-371); settings: protein: recombinant; tags: N-terminal GST; dsDNA, one strand shown
# T11 sequence: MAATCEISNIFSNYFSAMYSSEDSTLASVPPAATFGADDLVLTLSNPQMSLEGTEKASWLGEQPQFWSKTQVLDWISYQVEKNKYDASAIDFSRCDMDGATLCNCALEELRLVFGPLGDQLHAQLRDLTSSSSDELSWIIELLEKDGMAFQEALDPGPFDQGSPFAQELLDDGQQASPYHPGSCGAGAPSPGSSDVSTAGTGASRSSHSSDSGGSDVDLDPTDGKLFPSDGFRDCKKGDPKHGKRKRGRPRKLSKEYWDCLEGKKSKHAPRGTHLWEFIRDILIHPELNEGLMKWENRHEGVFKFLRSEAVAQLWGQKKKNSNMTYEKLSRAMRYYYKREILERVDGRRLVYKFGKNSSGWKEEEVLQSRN
# In short: as §1
# CRX = CRX (Homo sapiens, UniProt O43186 1-299); settings: protein: recombinant; tags: N-terminal GST; dsDNA, one strand shown
# In short: as §1
# ETV1 = ETV1 (Homo sapiens, UniProt P50549 1-477); settings: protein: recombinant; tags: N-terminal GST; dsDNA, one strand shown
# In short: as §1
# Sequence of ELF1 (P32519 whole entry): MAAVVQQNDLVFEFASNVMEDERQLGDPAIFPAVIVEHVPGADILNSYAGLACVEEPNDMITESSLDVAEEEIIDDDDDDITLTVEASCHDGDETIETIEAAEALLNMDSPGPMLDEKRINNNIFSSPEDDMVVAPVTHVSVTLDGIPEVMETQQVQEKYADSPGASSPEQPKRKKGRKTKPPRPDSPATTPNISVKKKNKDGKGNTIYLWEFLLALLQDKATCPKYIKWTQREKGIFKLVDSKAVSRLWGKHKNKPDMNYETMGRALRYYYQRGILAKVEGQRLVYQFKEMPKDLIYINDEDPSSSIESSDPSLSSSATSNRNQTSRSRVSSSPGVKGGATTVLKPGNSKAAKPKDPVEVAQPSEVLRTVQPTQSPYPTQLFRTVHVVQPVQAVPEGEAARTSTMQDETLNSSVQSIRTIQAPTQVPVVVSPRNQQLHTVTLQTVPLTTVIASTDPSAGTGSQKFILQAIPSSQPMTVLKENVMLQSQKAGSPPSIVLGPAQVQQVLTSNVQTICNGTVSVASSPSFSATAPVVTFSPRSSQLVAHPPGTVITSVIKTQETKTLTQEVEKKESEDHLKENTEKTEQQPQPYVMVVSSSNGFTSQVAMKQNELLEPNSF
# Sequence of ETV5 (P41161 whole entry): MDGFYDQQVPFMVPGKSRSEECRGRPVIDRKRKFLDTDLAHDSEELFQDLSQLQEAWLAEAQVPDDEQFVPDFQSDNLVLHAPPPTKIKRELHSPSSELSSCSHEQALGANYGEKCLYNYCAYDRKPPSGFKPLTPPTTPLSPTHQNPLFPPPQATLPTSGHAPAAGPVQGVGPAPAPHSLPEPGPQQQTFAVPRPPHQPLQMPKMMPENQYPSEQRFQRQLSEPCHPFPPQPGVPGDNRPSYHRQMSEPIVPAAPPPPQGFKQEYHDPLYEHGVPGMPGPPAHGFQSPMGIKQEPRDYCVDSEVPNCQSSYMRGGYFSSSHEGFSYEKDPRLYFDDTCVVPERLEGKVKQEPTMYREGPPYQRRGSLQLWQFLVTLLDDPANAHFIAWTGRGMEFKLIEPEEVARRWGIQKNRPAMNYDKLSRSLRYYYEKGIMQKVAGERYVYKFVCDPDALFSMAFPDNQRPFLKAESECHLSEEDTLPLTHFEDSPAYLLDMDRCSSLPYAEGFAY
# Sequence of CRX (O43186 whole entry): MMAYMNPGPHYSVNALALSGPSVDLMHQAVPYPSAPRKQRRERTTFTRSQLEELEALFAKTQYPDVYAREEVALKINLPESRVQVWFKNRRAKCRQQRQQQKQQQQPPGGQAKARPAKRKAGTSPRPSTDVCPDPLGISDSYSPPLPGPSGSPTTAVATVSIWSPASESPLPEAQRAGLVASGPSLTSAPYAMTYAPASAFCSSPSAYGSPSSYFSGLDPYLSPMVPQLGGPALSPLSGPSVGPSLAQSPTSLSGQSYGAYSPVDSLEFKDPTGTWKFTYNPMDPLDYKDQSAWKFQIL
# Sequence of SPIB (Q01892 whole entry): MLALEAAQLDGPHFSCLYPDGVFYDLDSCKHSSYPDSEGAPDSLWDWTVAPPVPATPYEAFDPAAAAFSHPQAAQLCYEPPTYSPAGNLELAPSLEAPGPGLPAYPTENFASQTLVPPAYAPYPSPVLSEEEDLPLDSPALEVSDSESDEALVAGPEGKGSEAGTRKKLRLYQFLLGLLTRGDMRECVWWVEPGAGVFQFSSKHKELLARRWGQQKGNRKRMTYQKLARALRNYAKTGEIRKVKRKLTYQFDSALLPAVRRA
# Sequence of ETV1 (P50549 whole entry): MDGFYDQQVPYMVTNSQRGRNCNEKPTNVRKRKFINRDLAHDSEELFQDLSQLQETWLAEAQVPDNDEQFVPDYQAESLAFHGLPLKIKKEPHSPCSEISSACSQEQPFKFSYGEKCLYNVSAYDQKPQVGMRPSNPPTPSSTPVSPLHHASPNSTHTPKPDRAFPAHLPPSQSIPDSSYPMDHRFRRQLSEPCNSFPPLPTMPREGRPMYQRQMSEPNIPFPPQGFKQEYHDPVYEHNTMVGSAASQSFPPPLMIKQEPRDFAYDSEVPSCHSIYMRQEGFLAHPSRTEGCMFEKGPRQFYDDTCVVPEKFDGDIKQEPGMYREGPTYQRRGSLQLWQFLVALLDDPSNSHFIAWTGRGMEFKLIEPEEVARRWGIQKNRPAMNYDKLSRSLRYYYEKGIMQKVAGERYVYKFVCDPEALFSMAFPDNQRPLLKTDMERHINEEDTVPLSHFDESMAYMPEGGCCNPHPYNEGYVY
# Sequence of HSF1 (Q00613 whole entry): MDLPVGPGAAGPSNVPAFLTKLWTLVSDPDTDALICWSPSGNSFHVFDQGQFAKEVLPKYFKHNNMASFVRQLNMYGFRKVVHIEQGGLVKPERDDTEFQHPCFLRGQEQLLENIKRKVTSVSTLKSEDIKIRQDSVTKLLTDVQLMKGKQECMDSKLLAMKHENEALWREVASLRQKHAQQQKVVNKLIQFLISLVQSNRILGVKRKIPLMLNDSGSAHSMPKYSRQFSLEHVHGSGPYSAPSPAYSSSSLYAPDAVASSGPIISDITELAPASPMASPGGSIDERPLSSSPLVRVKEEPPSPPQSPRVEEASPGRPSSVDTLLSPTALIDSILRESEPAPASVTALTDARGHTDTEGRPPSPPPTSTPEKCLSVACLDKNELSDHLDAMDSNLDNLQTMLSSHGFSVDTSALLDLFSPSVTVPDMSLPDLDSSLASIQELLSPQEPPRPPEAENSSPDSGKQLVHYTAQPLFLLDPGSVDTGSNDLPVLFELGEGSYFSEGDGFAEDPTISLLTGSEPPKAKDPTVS
# Sequence of ELF4 (Q99607 whole entry): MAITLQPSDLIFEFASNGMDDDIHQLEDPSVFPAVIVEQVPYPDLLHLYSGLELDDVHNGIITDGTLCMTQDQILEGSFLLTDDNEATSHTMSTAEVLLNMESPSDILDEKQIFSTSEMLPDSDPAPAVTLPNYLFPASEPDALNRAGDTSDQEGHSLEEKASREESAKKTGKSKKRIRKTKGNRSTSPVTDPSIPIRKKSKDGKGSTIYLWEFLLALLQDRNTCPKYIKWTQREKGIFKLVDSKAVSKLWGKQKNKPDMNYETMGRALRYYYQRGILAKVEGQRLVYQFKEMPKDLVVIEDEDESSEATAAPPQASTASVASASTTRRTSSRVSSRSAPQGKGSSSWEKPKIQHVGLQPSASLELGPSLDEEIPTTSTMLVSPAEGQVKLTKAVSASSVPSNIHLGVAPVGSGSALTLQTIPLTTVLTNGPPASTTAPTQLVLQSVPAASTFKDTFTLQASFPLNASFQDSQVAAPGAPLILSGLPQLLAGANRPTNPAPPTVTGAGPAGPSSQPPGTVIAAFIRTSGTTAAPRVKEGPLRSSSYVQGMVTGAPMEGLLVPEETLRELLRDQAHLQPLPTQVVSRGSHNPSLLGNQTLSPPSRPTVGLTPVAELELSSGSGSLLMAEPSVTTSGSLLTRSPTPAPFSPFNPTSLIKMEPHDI
sequence,measurement,setting,value
TTCCGC,binding signal,FLI1,"3.03 fold enrichment (6-mer frequency, TF over GST control)"
same,binding signal,ELK1,"3.07 fold enrichment (6-mer frequency, TF over GST control)"
same,binding signal,GABPA,"2.79 fold enrichment (6-mer frequency, TF over GST control)"
same,binding signal,ERG,"3.22 fold enrichment (6-mer frequency, TF over GST control)"
same,binding signal,ELF1,"2.85 fold enrichment (6-mer frequency, TF over GST control)"
same,binding signal,EHF,"3.08 fold enrichment (6-mer frequency, TF over GST control)"
same,binding signal,SPI1,"4.75 fold enrichment (6-mer frequency, TF over GST control)"
same,binding signal,SPIB,"3.15 fold enrichment (6-mer frequency, TF over GST control)"
same,binding signal,ELK3,"3.03 fold enrichment (6-mer frequency, TF over GST control)"
same,binding signal,FEV,"3.1 fold enrichment (6-mer frequency, TF over GST control)"
same,binding signal,ETV5,"3.42 fold enrichment (6-mer frequency, TF over GST control)"
same,binding signal,HSF1,"1.34 fold enrichment (6-mer frequency, TF over GST control)"
same,binding signal,SPIC,"3.62 fold enrichment (6-mer frequency, TF over GST control)"
same,binding signal,ELF4,"2.82 fold enrichment (6-mer frequency, TF over GST control)"
same,binding signal,ELK4,"2.57 fold enrichment (6-mer frequency, TF over GST control)"
same,binding signal,ETV2,"2.79 fold enrichment (6-mer frequency, TF over GST control)"
same,binding signal,ELF3,"3.06 fold enrichment (6-mer frequency, TF over GST control)"
same,binding signal,CRX,"1.26 fold enrichment (6-mer frequency, TF over GST control)"
same,binding signal,ETV1,"3.17 fold enrichment (6-mer frequency, TF over GST control)"
